This is an account of results in ChEMBL document CHEMBL1157539, “Thousands of chemical starting points for antimalarial lead identification” (Nature, 2010).

Holding throughout (type): functional
The test system of test [1] is Plasmodium falciparum. Put plainly: GSK_TCMDC: Inhibition of Plasmodium falciparum 3D7 in whole red blood cells, using parasite LDH activity as an index of growth. Test compounds present at 2uM.
In test [2] the test system is Plasmodium falciparum. Description: GSK_TCMDC: Inhibition of Plasmodium falciparum Dd2 in whole red blood cells, using parasite LDH activity as an index of growth. Test compounds present at 2uM.
A further test has as its system HepG2. Put plainly: GSK_TCMDC: Percent inhibition of human HepG2 cell line. Test compounds present at 10uM.

Turning to `COc1c(C2CCN(CCCCNC(=O)c3cccc(-c4ccc(C(F)(F)F)cc4)c3)CC2)ccc2c1CCCC2`, the Inhibition in the test on Plasmodium falciparum [1] is given as 92%; in the test on Plasmodium falciparum [2], 45%; in the test on HepG2, 50%.
The like results for `CCc1c(CCNCCCCCCNC(C)(C)Cc2ccc3c(c2CC)OCO3)ccc(OC)c1OC.Cl` were, in that order, 100%, 50% and 100%.
On to `NC1CCCN(Cc2ccc(-c3ccc(-c4nc5cc(F)ccc5[nH]4)s3)cc2)C1.O=C(O)C(F)(F)F` (centres undefined), for which the Inhibition in the test with Plasmodium falciparum [1] was determined as 100%; in the test on Plasmodium falciparum [2], 98%; in the test with HepG2, 40%.
For the compound `Cc1cc(-c2ccc3c(c2)CC[C@@H](N[C@@H](C)c2ccccc2)C3)cnc1N.Cl`, the Inhibition in the test on Plasmodium falciparum [1] is on record as 98%; in the test with Plasmodium falciparum [2], 7%; in the test on HepG2 it was 3%.
For `N#Cc1cccc(Nc2nccc(NCC(O)c3ccccc3C(F)(F)F)n2)c1` (centres undefined), the Inhibition with Plasmodium falciparum [1] was determined as 98%; with Plasmodium falciparum [2] it was 39%; with HepG2, 36%.
Taken in the same sequence, the figures for `CC1(C)CC2CC(C)(CN2C(=O)c2cc(C(C)(C)C)nn2Cc2ccccc2)C1` (centres undefined) were 86%, 77% and 0%.
Taken in the same sequence, the figures for `COc1cc(CN/C(=N/c2ccc(-c3ccccc3)cc2)Nc2ccc(C#N)cc2O)cc(OC)c1` were 95%, 64% and 0%.
In the case of `Br.CCCc1cc(C(C)=O)ccc1OCCCON1C(=N)N=C(N)NC1(C)C`, the Inhibition in the test with Plasmodium falciparum [1] is recorded as 96%; with Plasmodium falciparum [2], 96%; with HepG2 it was 61%.
Regarding `NC1=NC2(CCCCC2)N(OCCCCCCN2C(=O)c3ccccc3C2=O)C(N)=N1`, the Inhibition in the test with Plasmodium falciparum [1] is reported as 98%; in the test on Plasmodium falciparum [2], 16%; in the test with HepG2, 20%.
Taken in the same sequence, the figures for `CCNc1cc(C(=O)N[C@@H](Cc2ccccc2)[C@H](O)CNC(C)Cc2cccc(Cl)c2)cc(N2CCCCS2(=O)=O)c1.Cl` (some centres undefined) were 98%, 77% and 0%.
On to `CSc1nc2nc(C)c(Cc3cccc(C(F)(F)F)c3)c(C)n2n1`, for which the Inhibition came to 98% in the test on Plasmodium falciparum [1], 95% with Plasmodium falciparum [2] and 4% in the test with HepG2.
As for `COc1ccc(OC)c2c1CC1NCC2c2c(OC)ccc(OC)c21.Cl` (centres undefined), the Inhibition in the test with Plasmodium falciparum [1] is reported as 99%; in the test with Plasmodium falciparum [2], 3%; with HepG2, 2%.
Consider `COc1ccc2nccc([C@@H](O)CN3CCC(NC(=O)/C(=C/c4ccccc4)c4ccc(-c5ccccc5)cc4)CC3)c2c1`, for which the figures for the Inhibition in the test with Plasmodium falciparum [1], in the test with Plasmodium falciparum [2] and in the test on HepG2 were 94%, 38% and 4%, respectively.
Taken in the same sequence, the figures for `Brc1ccc(Nc2nc(NCc3ccccc3)c3ccccc3n2)cc1` were 100%, 99% and 24%.
As to `CC(=O)Nc1nc(C(=O)Nc2cccc(-c3cccc(-c4nc5cc(F)ccc5[nH]4)c3)c2)cs1`, the Inhibition with Plasmodium falciparum [1] is recorded as 100%; with Plasmodium falciparum [2], 100%; in the test on HepG2, 39%.
`Cc1ccc(Oc2ccccc2NC(=O)CCc2nc3ccccc3c(=O)[nH]2)cc1`: the results for the Inhibition in the test with Plasmodium falciparum [1], with Plasmodium falciparum [2] and in the test with HepG2 were 100%, 99% and 3%, respectively.
As for `c1ccc(Oc2ccc(Nc3ccnc4cc(-c5cccc(CNCCN6CCOCC6)c5)ccc34)cc2)cc1`, the figures for the Inhibition in the test on Plasmodium falciparum [1], in the test with Plasmodium falciparum [2] and with HepG2 were 100%, 98% and 12%, respectively.
For `O=C(c1cccc(-c2cccc(-c3nc4ccccc4[nH]3)c2)c1)N1CCCCC1CN1CCC(O)C1` (centres undefined), the Inhibition with Plasmodium falciparum [1] was determined as 100%; in the test with Plasmodium falciparum [2], 56%; in the test on HepG2 it was 66%.
Turning to `NC1CCN(Cc2cccc(-c3ccc(-c4nc5ccccc5[nH]4)cc3)c2)C1.O=C(O)C(F)(F)F` (centres undefined), the Inhibition was found to be 100% in the test with Plasmodium falciparum [1], 58% in the test on Plasmodium falciparum [2] and 24% in the test on HepG2.
The like results for `Cl.O=C1COc2ccc(S(=O)(=O)N3CCC[C@@H]3CCN3CCC(c4c[nH]c5cnccc45)CC3)cc2N1` were, in that order, 100%, 6% and 0%.
The like results for `O=C(NCCCCCN1CCC(c2c[nH]c3ccccc23)CC1)c1ccc(-c2ccccc2)nc1` were, in that order, 87%, 13% and 43%.
Taken in the same sequence, the figures for `CCOC(=O)C(C)(C)Oc1ccc(CN(Cc2ccc(CC(C)C)cc2)C(=O)Nc2ccc(F)cc2F)c(OC)c1` were 97%, 96% and 5%.
For the compound `OC1(c2ccc(Br)cc2)CCN(C2CCN(Cc3ccccc3)CC2)CC1`, the values for the Inhibition with Plasmodium falciparum [1], with Plasmodium falciparum [2] and in the test on HepG2 were 100%, 18% and 8%, respectively.
The like results for `Cc1cccc2nc(-c3ccc(-c4ccc(CNCc5ccc(S(C)(=O)=O)cc5)cc4)cc3)[nH]c12.O=C(O)C(F)(F)F` were, in that order, 93%, 38% and 19%.
Taken in the same sequence, the figures for `Cc1cccc2nc(-c3ccc(-c4cccc(NC(=O)C(C)CN5CCN(C)CC5)c4)s3)[nH]c12` (centres undefined) were 97%, 75% and 11%.
Turning to `Cc1ccc(/C=C2/SC(=Nc3ccccc3)NC2=O)c(C)c1`, the values for the Inhibition in the test on Plasmodium falciparum [1], in the test on Plasmodium falciparum [2] and in the test on HepG2 were 93%, 90% and 1%, respectively.
With `COc1c(C2CCN(CCCCNC(=O)c3cc(-c4ccc(C#N)cc4)n[nH]3)CC2)ccc2c1CCCC2`, the figures for the Inhibition in the test with Plasmodium falciparum [1], in the test on Plasmodium falciparum [2] and with HepG2 were 86%, 15% and 36%, respectively.
The like results for `COc1ccc(Br)cc1/C=C/C(=O)Nc1ccc(C2CCN(C)CC2)cc1.O=CO` were, in that order, 100%, 61% and 11%.
Take `Cc1ccc(-c2cc(C(=O)Nc3ccc(S(=O)(=O)N4CCCCC4C)cc3)n[nH]2)c(O)c1` (centres undefined): the Inhibition stood at 100% with Plasmodium falciparum [1], 99% in the test with Plasmodium falciparum [2] and 37% in the test on HepG2.
The like results for `FC(F)(F)c1cccc(CCNc2nccc(NCc3ccccc3Cl)n2)c1` were, in that order, 89%, 38% and 31%.
The like results for `CCc1cc(Br)c2c(c1)C(NCCCNc1cc(=O)c3ccccc3[nH]1)CCN2` (centres undefined) were, in that order, 94%, 20% and 13%.
Take `CC(C)CNC(=O)c1cncc(-c2ccc(CNC3Cc4ccccc4C3)cc2)c1.O=C(O)C(F)(F)F`: the figures for the Inhibition in the test on Plasmodium falciparum [1], in the test on Plasmodium falciparum [2] and in the test on HepG2 were 99%, 37% and 5%, respectively.
Taken in the same sequence, the figures for `CC(C)CNCc1cccc(-c2ccc(CN(CCCN3CCN(C)CC3)C(=O)/C=C/c3ccccc3)cc2)c1.O=C(O)C(F)(F)F` were 92%, 90% and 48%.

The Inhibition is the relative decrease from the control value, in per cent. A low value points to a weak effect.
